Assay results taken from the supplement of paper PMC8728848.
Many of the other results were omitted from the sample, so the strongest signals are more common in it than they were.

Experiments:
Assay in all cases: glycan array binding signal (z-score within array); higher = stronger binding
Conditions in all cases: glycan notation: IUPAC condensed, linker removed
[1] = molecular target: Fuc(a1-2)Gal(b1-3)GalNAc(b1-3)Gal(a1-4)Gal(b1-4)Glc
Procedure, shortened: (§1)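 Negative Z-scores can be read as non-binding. The Z-score is calculated within each array and then averaged across arrays of one protein sequence at different concentrations or buffers and across linkers. Arrays, 3228 in all, were curated from the Consortium for Functional Glycomics database and kept only where the protein sequence was available.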

[2] = molecular target: Fuc(a1-2)Gal(b1-4)GlcNAc(b1-3)[Fuc(a1-3)[Gal(b1-4)]GlcNAc(b1-6)]Gal(b1-4)Glc
Procedure, shortened: as §1

[3] = molecular target: Fuc(a1-2)Gal(b1-4)[Fuc(a1-3)]GlcNAc(b1-2)Man(a1-3)[Fuc(a1-2)Gal(b1-4)[Fuc(a1-3)]GlcNAc(b1-2)Man(a1-6)]Man(b1-4)GlcNAc(b1-4)[Fuc(a1-6)]GlcNAc
Procedure, shortened: as §1

[4] = molecular target: Fuc(a1-2)Gal(b1-4)[Fuc(a1-3)]GlcNAc(b1-3)GalNAc
Procedure, shortened: as §1

Fuc(a1-2)[Gal(a1-3)]Gal = molecular target: Fuc(a1-2)[Gal(a1-3)]Gal
Procedure, shortened: as §1

[5] = molecular target: Fuc(a1-2)[Gal(a1-3)]Gal(b1-3)GlcNAc
Procedure, shortened: as §1

[6] = molecular target: Fuc(a1-2)[Gal(a1-3)]Gal(b1-4)GlcNAc(b1-3)[Fuc(a1-2)[Gal(a1-3)]Gal(b1-4)GlcNAc(b1-6)]GalNAc
Procedure, shortened: as §1

[7] = molecular target: Fuc(a1-2)[GalNAc(a1-3)]Gal(b1-3)GlcNAc(b1-3)GalNAc
Procedure, shortened: as §1

[8] = molecular target: Fuc(a1-2)[GalNAc(a1-3)]Gal(b1-4)GlcNAc(b1-2)Man
Procedure, shortened: as §1

[9] = molecular target: Fuc(a1-2)[GalNAc(a1-3)]Gal(b1-4)[Fuc(a1-3)]GlcNAc(b1-3)GalNAc
Procedure, shortened: as §1

[10] = molecular target: Fuc(a1-3)[GalNAc(b1-4)]GlcNAc
Procedure, shortened: as §1

Fuc(a1-4)GlcNAc = molecular target: Fuc(a1-4)GlcNAc
Procedure, shortened: as §1

Gal(a1-3)Gal = molecular target: Gal(a1-3)Gal
Procedure, shortened: as §1

Gal(a1-3)Gal(b1-3)GlcNAc = molecular target: Gal(a1-3)Gal(b1-3)GlcNAc
Procedure, shortened: as §1

[11] = molecular target: Gal(a1-3)[Gal(a1-4)]Gal(b1-4)GlcNAc
Procedure, shortened: as §1

Gal(b1-3)GalNAc = molecular target: Gal(b1-3)GalNAc
Procedure, shortened: as §1

[12] = molecular target: Gal(b1-3)GlcNAc(b1-3)Gal(b1-4)GlcNAc
Procedure, shortened: as §1

[13] = molecular target: Gal(b1-4)GlcNAc(b1-2)[Gal(b1-4)GlcNAc(b1-6)]Man(a1-6)[GlcNAc(b1-4)][Gal(b1-4)GlcNAc(b1-2)Man(a1-3)]Man(b1-4)GlcNAc(b1-4)GlcNAc
Procedure, shortened: as §1

[14] = molecular target: Gal(b1-4)GlcNAc(b1-3)Gal(b1-4)GlcNAc(b1-3)Gal(b1-4)GlcNAc(b1-3)Gal(b1-4)GlcNAc(b1-2)[Gal(b1-4)GlcNAc(b1-3)Gal(b1-4)GlcNAc(b1-3)Gal(b1-4)GlcNAc(b1-3)Gal(b1-4)GlcNAc(b1-6)]Man(a1-6)[Gal(b1-4)GlcNAc(b1-3)Gal(b1-4)GlcNAc(b1-3)Gal(b1-4)GlcNAc(b1-3)Gal(b1-4)GlcNAc(b1-2)Man(a1-3)]Man(b1-4)GlcNAc(b1-4)[Fuc(a1-6)]GlcNAc
Procedure, shortened: as §1

[15] = molecular target: Gal(b1-4)GlcNAc(b1-3)Gal(b1-4)GlcNAc(b1-3)Gal(b1-4)GlcNAc(b1-3)Gal(b1-4)GlcNAc(b1-3)Gal(b1-4)GlcNAc(b1-3)Gal(b1-4)GlcNAc(b1-2)Man(a1-3)[Gal(b1-4)GlcNAc(b1-3)Gal(b1-4)GlcNAc(b1-3)Gal(b1-4)GlcNAc(b1-3)Gal(b1-4)GlcNAc(b1-3)Gal(b1-4)GlcNAc(b1-3)Gal(b1-4)GlcNAc(b1-2)Man(a1-6)]Man(b1-4)GlcNAc(b1-4)GlcNAc
Procedure, shortened: as §1

[16] = molecular target: Gal(b1-4)GlcNAc(b1-6)GalNAc
Procedure, shortened: as §1

[17] = molecular target: Gal(b1-4)GlcNAc(b1-6)[Gal(b1-3)]GalNAc
Procedure, shortened: as §1

[18] = molecular target: Gal3S(b1-3)[Fuc(a1-4)]GlcNAc
Procedure, shortened: as §1

[19] = molecular target: Gal3S(b1-4)[Fuc(a1-3)]Glc6S
Procedure, shortened: as §1

[20] = molecular target: GalNAc(b1-3)Gal(a1-4)Gal(b1-4)GlcNAc(b1-3)Gal(b1-4)Glc
Procedure, shortened: as §1

[21] = molecular target: GalNAc(b1-3)Gal(a1-6)Gal(b1-4)Glc
Procedure, shortened: as §1

GalNAc(b1-3)GlcNAc = molecular target: GalNAc(b1-3)GlcNAc
Procedure, shortened: as §1

GalNAc(b1-4)GlcNAc = molecular target: GalNAc(b1-4)GlcNAc
Procedure, shortened: as §1

[22] = molecular target: GlcNAc(b1-2)Gal(b1-3)GalNAc
Procedure, shortened: as §1

[23] = molecular target: GlcNAc(b1-2)[GlcNAc(b1-4)]Man(a1-3)[GlcNAc(b1-2)Man(a1-6)]Man(b1-4)GlcNAc(b1-4)GlcNAc
Procedure, shortened: as §1

[24] = molecular target: GlcNAc(b1-2)[GlcNAc(b1-4)]Man(a1-3)[GlcNAc(b1-4)][GlcNAc(b1-2)Man(a1-6)]Man(b1-4)GlcNAc(b1-4)GlcNAc
Procedure, shortened: as §1

[25] = molecular target: GlcNAc(b1-3)Gal(b1-4)GlcNAc(b1-3)Gal(b1-4)GlcNAc(b1-2)Man(a1-3)[GlcNAc(b1-3)Gal(b1-4)GlcNAc(b1-3)Gal(b1-4)GlcNAc(b1-2)Man(a1-6)]Man(b1-4)GlcNAc(b1-4)GlcNAc
Procedure, shortened: as §1

[26] = molecular target: GlcNAc(b1-4)Gal(b1-4)GlcNAc
Procedure, shortened: as §1

[27] = molecular target: Man(a1-3)[Man(a1-6)]Man(b1-4)GlcNAc(b1-4)[Fuc(a1-6)]GlcNAc
Procedure, shortened: as §1

[28] = molecular target: Neu5Ac(a2-3)Gal(b1-3)GlcNAc(b1-3)GalNAc
Procedure, shortened: as §1

[29] = molecular target: Neu5Ac(a2-3)Gal(b1-4)GlcNAc(b1-2)[Neu5Ac(a2-3)Gal(b1-4)GlcNAc(b1-6)]Man(a1-6)[Neu5Ac(a2-3)Gal(b1-4)GlcNAc(b1-2)Man(a1-3)]Man(b1-4)GlcNAc(b1-4)GlcNAc
Procedure, shortened: as §1

[30] = molecular target: Neu5Ac(a2-3)Gal(b1-4)GlcNAc(b1-3)Gal
Procedure, shortened: as §1

[31] = molecular target: Neu5Ac(a2-3)Gal(b1-4)GlcNAc(b1-3)[Neu5Ac(a2-3)Gal(b1-4)GlcNAc(b1-6)]GalNAc
Procedure, shortened: as §1

[32] = molecular target: Neu5Ac(a2-3)Gal(b1-4)[Fuc(a1-3)]GlcNAc(b1-3)GalNAc
Procedure, shortened: as §1

[33] = molecular target: Neu5Ac(a2-3)Gal(b1-4)[Fuc(a1-3)]GlcNAc(b1-6)[Neu5Ac(a2-3)Gal(b1-3)]GalNAc
Procedure, shortened: as §1

[34] = molecular target: Neu5Ac(a2-6)Gal(b1-4)GlcNAc(b1-3)Gal(b1-4)GlcNAc
Procedure, shortened: as §1

[35] = molecular target: Neu5Ac(a2-6)Gal(b1-4)GlcNAc(b1-3)Gal(b1-4)GlcNAc(b1-3)[Neu5Ac(a2-6)Gal(b1-4)GlcNAc(b1-3)Gal(b1-4)GlcNAc(b1-6)]GalNAc
Procedure, shortened: as §1

[36] = molecular target: Neu5Ac(a2-8)Neu5Ac(a2-3)[GalNAc(b1-4)]Gal(b1-4)Glc
Procedure, shortened: as §1

[37] = molecular target: Neu5Ac(a2-8)Neu5Ac(a2-8)Neu5Ac(a2-3)[Gal(b1-3)GalNAc(b1-4)]Gal(b1-4)Glc
Procedure, shortened: as §1

[38] = molecular target: Neu5Gc(a2-3)Gal(b1-4)[Fuc(a1-3)]GlcNAc
Procedure, shortened: as §1

B1: AT5G24760(45) (Arabidopsis thaliana), Q8LEB2 (protein)
chain: MSASSSSFEQPQVITCNAAVAWRAGEPLVMEEVEVSPPQPLEIRIKVVCTSLCRSDLSAWESQSLLPRIFGHEAAGIVESIGEGVTEFEKGDHVLAVFTGECGSCRHCISGKSNMCQVLGMERKGLMHSDQKTRFSIKGKPVYHYCAVSSFSEYTVVHSGCAVKVDPLAPLHKICLLSCGVAAGLGAAWNVADVQKGSSVVIFGLGTVGLSVAQGAKLRGAAQILGVDINPAKAEQAKTFGVTDFINSNDLSEPIPQVIKRMTGGGADFSFECVGDTGIATTALQSCSDGWGMTVTLGVPKAKPEVSAHYGLFLSGKSLKGTLFGGWKPKSDLPSLIDKYMNKEIMIDEFITHNLSFDEINKAFVLMREGKCLRCVLHMPK
[1]
  glycan array binding signal (z-score): -0.051
[2]
  glycan array binding signal (z-score): 0.166
[3]
  glycan array binding signal (z-score): 0.395
[4]
  glycan array binding signal (z-score): 4.6
Fuc(a1-2)[Gal(a1-3)]Gal
  glycan array binding signal (z-score): 0.984
[5]
  glycan array binding signal (z-score): -0.224
[6]
  glycan array binding signal (z-score): 0.627
[7]
  glycan array binding signal (z-score): 3.83
[8]
  glycan array binding signal (z-score): -0.179
[9]
  glycan array binding signal (z-score): 6.82
[10]
  glycan array binding signal (z-score): 1.18
Fuc(a1-4)GlcNAc
  glycan array binding signal (z-score): 1.12
Gal(a1-3)Gal
  glycan array binding signal (z-score): 0.612
Gal(a1-3)Gal(b1-3)GlcNAc
  glycan array binding signal (z-score): 7.36
[11]
  glycan array binding signal (z-score): 6.01
Gal(b1-3)GalNAc
  glycan array binding signal (z-score): 0.106
[12]
  glycan array binding signal (z-score): -0.138
[13]
  glycan array binding signal (z-score): -1.03
[14]
  glycan array binding signal (z-score): -0.779
[15]
  glycan array binding signal (z-score): -0.887
[16]
  glycan array binding signal (z-score): 1.23
[17]
  glycan array binding signal (z-score): -0.485
[18]
  glycan array binding signal (z-score): 0.437
[19]
  glycan array binding signal (z-score): 2.68
[20]
  glycan array binding signal (z-score): -0.632
[21]
  glycan array binding signal (z-score): -0.337
GalNAc(b1-3)GlcNAc
  glycan array binding signal (z-score): 0.645
GalNAc(b1-4)GlcNAc
  glycan array binding signal (z-score): 3.23
[22]
  glycan array binding signal (z-score): 2.61
[23]
  glycan array binding signal (z-score): 1.01
[24]
  glycan array binding signal (z-score): -0.932
[25]
  glycan array binding signal (z-score): 1.14
[26]
  glycan array binding signal (z-score): 2.53
[27]
  glycan array binding signal (z-score): -0.202
[28]
  glycan array binding signal (z-score): -0.553
[29]
  glycan array binding signal (z-score): -0.601
[30]
  glycan array binding signal (z-score): -0.951
[31]
  glycan array binding signal (z-score): -1.2
[32]
  glycan array binding signal (z-score): 3.17
[33]
  glycan array binding signal (z-score): 2.76
[34]
  glycan array binding signal (z-score): -0.877
[35]
  glycan array binding signal (z-score): -0.602
[36]
  glycan array binding signal (z-score): -0.388
[37]
  glycan array binding signal (z-score): 0.125
[38]
  glycan array binding signal (z-score): -0.203
